Screening results deposited in PubChem by National Center for Advancing Translational Sciences (NCATS).
VACV mCherry inh = vaccinia inhibition (mCherry reporter). Vaccinia virus mCherry reporter infection, fluorescence. Potency, µM (titrated, usually from 36.5 µM), without a hit: at the top dose activity change, negative = inhibition, most hits filed as inhibitors. 0.63% of 310,000 active. AID 720579; calls by dose curve; tested in A549 cells; note: nearly all actives have a fitted effect of over 35% in size
Lassa entry inh = inhibitors of Lassa virus binding or cell entry. AID 540256. Lassa virus pseudotype entry inhibition, cell reporter. 1.2% of 300,000 active. Potency, µM (top dose mostly 37.9 µM), without a hit: top-dose activity change, negative = inhibition, actives largely listed as inhibitors; calls by dose curve; tested in HEK293 cells; note: nearly all actives have a fitted effect of over 50% in size
HCV inhibitor = blocks hepatitis C virus | Huh7.5.1 HCVcc-Cre infection, luciferase reporter, 44 h | Potency, µM (highest dose often 41.8 µM), inactives show at the highest dose activity change, negative = inhibition, most hits filed as inhibitors | 3.4% of 340,000 active | AID 651820; active = well fitted inhibition curve with a large enough effect; inconclusive = small, poorly fitted or top-dose-only effect, or another doubt; inactive = no such curve, though single readings can be large or run the other way
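Compounds are dispensed onto cells plated 4 h earlier at 1,000 per well, with HCVcc-Cre virus (about 0.5 moi) added next. Following 44 h of culture, luminescent signal is measured for 15 sec after 15 min with substrate at room temperature.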
Marburg entry inh = blocks Marburg virus binding to or entry into cells | 1.8% of 300,000 active | Potency, µM (top dose mostly 37.8 µM), for inactives: top-dose activity change, negative = inhibition, most hits filed as inhibitors | Marburg virus pseudotyped entry inhibition, cell reporter | AID 540276; calls by dose curve; tested in HEK293 cells
Vaccinia Venus = vaccinia inhibition (Venus reporter); Vaccinia virus Venus reporter expression, fluorescence; Potency, µM (top dose mostly 36.5 µM), for inactives: top-dose activity change, negative = inhibition, usual class: inhibitors; 0.46% of 330,000 active; AID 720580; calls by dose curve; tested in A549 cells; note: nearly all actives have a fitted effect of over 30% in size
FMDV inh = antivirals against foot and mouth disease virus; FMDV antiviral cell-based qHTS; Potency, µM (titrated, usually from 57.9 µM), for the others: at the highest dose activity change, negative = inhibition, hits mostly inhibitors; 1.2% of 410,000 active; AID 1159524; calls by dose curve; tested in HEK293T cells; note: read-out not given here; nearly all actives have a fitted effect of over 45% in size
The depositor's hits bear a star; i = inactive; ? = inconclusive; . = no result given; [ ] = remark or other dose. Only some compounds are listed: those with a hit (about 5.3% of all), similar ones and a draw of the others. % is set by controls: 0 for no effect and ±100 for the full control effect; potency is the fitted concentration of half-maximal effect.

SMILES | VACV mCherry inh | Lassa entry inh | HCV inhibitor | Marburg entry inh | Vaccinia Venus | FMDV inh
COc1ccc(NC(=O)CSCc2cc(=O)c3cc(C)ccc3[nH]2)cc1 | -25% | -1%[46.1 µM] | . | . | ? | -5%
O=C(O)c1cc(O)c2c(c1)[C@H]([C@H]1c3cc(C(=O)O)cc(O)c3C(=O)c3c(O[C@@H]4OC(CO)C(O)C(O)C4O)cccc31)c1cccc(O[C@@H]3OC(CO)C(O)C(O)C3O)c1C2=O (some centres not stated) | . | 15% | . | ? | . | .
COc1cc(/C=N/NC(=O)CN(CCc2ccccc2)S(=O)(=O)c2ccc(NC(C)=O)cc2)cc(OC)c1OC | i | 18µM* | -26% | -10% | -16% | ?
Cc1nn(Cc2c(Cl)cccc2Cl)c(C)c1NC(=O)c1sc2ccccc2c1Cl | ? | -31% | ? | ? | -24% | 0%
Cc1cc2oc(=O)cc(CN3CCN(S(=O)(=O)/C=C/c4ccccc4)CC3)c2cc1C | 17% | 5% | ? | -18% | -1% | ?
COc1ccc(S(=O)(=O)N2CCOC2CNC(=O)C(=O)NCCc2c[nH]c3ccccc23)cc1 (configuration not stated) | -10% | ? | ? | -10% | -18% | 22µM*
O=C(Nc1nccs1)c1ccc2ccccc2n1 | -5% | 8.9µM* | -15% | ? | 15% | 21%
CCN1CCN(S(=O)(=O)c2ccc(Cl)c(C(=O)Nc3ccccc3N3CCCC3)c2)CC1 | -5% | -10% | 5% | -3% | -11% | -1%
O=C(CCn1c(=O)c2cccn2c2cccnc21)N1CCN(c2ccc(Cl)cc2)CC1 | -23% | 24%[46.1 µM] | . | . | -16% | ?
O=C(Nc1ccc(C#Cc2ccccc2)cc1)C1CC1 | . | 4.6µM* | ? | 2.3µM* | . | 47%
CCOC(=O)OC[C@H]1O[C@H](c2ccc(C(C)=O)cc2)C=C[C@@H]1Oc1ccc(-c2ccccc2)cc1 | . | . | . | 3%[14.2 µM] | . | .
O=C(O)/C=C/C(=O)N1N=C(c2ccco2)CC1c1ccco1 (configuration not stated) | -6% | ? | 21% | ? | -1% | -10%
CC(=O)c1ccc(NC(=O)Cn2c(=O)c3cccn3c3ccccc32)cc1 | 0% | 1.8µM* | . | . | -3% | -8%
Cc1cc(C)cc(-n2c(SCC(=O)NC3CCCCC3)nc3c([nH]c4ccccc43)c2=O)c1 | -10% | -21%[46.1 µM] | . | . | -10% | -17%
O=C(CN1C(=O)NC2(CCCCCCC2)C1=O)Nc1ccc(Br)cc1 | . | . | 32µM* | . | . | ?
CCOc1cccc(C(=O)Nc2nc(-c3ccc(S(=O)(=O)N4CCOCC4)cc3)cs2)c1 | . | ? | -28% | -1% | -24% | 18µM*
CCN1CCN(C(=O)c2cc(COc3c(C)cccc3C)on2)CC1 | i | 18%[46.1 µM] | 13% | 16%[46.1 µM] | -12% | 17%
COc1ccccc1N1CCN(Cc2cc(Br)c(O)c3ncccc23)CC1 | ? | . | 4µM* | 5% | ? | -25%
COc1ccc(CCN(C)C(=O)CSc2ncnc3sccc23)cc1OC | -17% | 0% | -10% | -2%[46.1 µM] | -6% | ?
Cc1cc2ncn(/N=C/c3ccc([N+](=O)[O-])o3)c2cc1C | 28µM* | -11% | 11µM* | ? | 16µM* | .
CC(=O)Nc1ccc(NC(=O)/C=C/c2ccccc2)cc1 | -17% | -7% | -21% | ? | -7% | 0%
O=C(C[C@H]1C(=O)N(c2ccc(Br)cc2)C[C@@H]1Cc1ccccc1)Nc1ccccc1 | -3% | 5µM* | . | . | -16% | 0%
CC1=C(C(=O)c2ccccc2)C(c2ccc(OC(F)F)cc2)NC(=S)N1 (configuration not stated) | -12% | ? | ? | 4µM* | ? | ?
O=C(Nc1ccccc1)Nc1cc(OCC(F)(F)F)cc(OCC(F)(F)F)c1 | ? | ? | 6.3µM* | ? | ? | -20%
Cc1ccc2nc(N(CCCN(C)C)C(=O)c3ccc(S(=O)(=O)N(C)C)cc3)sc2c1 | i | 12% | 19% | ? | -1% | 0%
SMILES | VACV mCherry inh | Lassa entry inh | HCV inhibitor | Marburg entry inh | Vaccinia Venus | FMDV inh
COc1cc(OC)c(OC)cc1C=O | i | . | 11% | . | -6% | -12%
CCCC(NCC(O)COc1ccc(-c2ccccc2)cc1)c1ccccc1 (configuration not stated) | . | . | 11µM* | . | . | ?
Cc1ccc(S(=O)(=O)N(CC(=O)N2CCCCCC2)c2ccccc2F)cc1 | i | 10µM* | 11% | 11%[46.1 µM] | -8% | 29%
CC1Sc2ccc(C(=O)Nc3ncccc3O)cc2NC1=O (configuration not stated) | -27% | ? | -23% | 10µM* | -13% | -7%
COC(=O)C(Cc1c[nH]c2ccccc12)NC(=O)c1cc(-c2ccc(OC)c(OC)c2)oc1C (configuration not stated) | -25% | 10µM* | 10µM* | ? | -17% | -28%
CC(=O)N1CCc2cc(S(=O)(=O)NC(CC(C)C)C(=O)NCCc3cccc(C)c3)ccc21 (configuration not stated) | -3% | 20%[46.1 µM] | . | -3%[46.1 µM] | -1% | 2%
CCCCc1ccc(NC(=O)c2cnccn2)cc1 | ? | 11µM* | -7% | 7.9µM* | -9% | 10%
CCOc1cccc2cc(-c3nc4sc(C(=O)Nc5ccc(C)cc5)c(C)c4c(=O)[nH]3)c(=O)oc12 | -11% | 23%[46.1 µM] | . | . | 2% | -6%
CCOC(=O)c1cc2c(c(-c3ccccc3)n1)[C@@H](CCO)N(S(=O)(=O)C(C)(C)C)C2 | i | . | -7% | . | -17% | -16%
COc1ccccc1NC(=S)N(Cc1ccccc1)Cc1cccs1 | -11% | -2% | 8% | 1.4µM* | -4% | 17%
COc1ccc(/C=C/C(=O)c2ccc(NC(=O)c3cccs3)cc2)cc1OC | . | ? | 10µM* | ? | . | -16%
CCOC(=O)c1ccc(Nc2ncnc3c2cnn3C)cc1 | -10% | 24% | -30% | -6% | -4% | .
C/C(N)=C(/C#N)C(=O)COC(=O)c1cc2c(s1)CCC(C)C2 (configuration not stated) | -19% | 12% | -10% | 2%[46.1 µM] | -21% | 55%
COC(=O)N1C(=O)[C@](c2ccccc2)(C(C)C)N1C(=O)OC | ? | . | 13% | . | -26% | -26%
COc1ccc(CNC(=O)c2sc3nc4n(c(=O)c3c2C)CCCCC4)cc1 | 1% | -20%[46.1 µM] | . | . | -6% | 22µM*
COc1cccc(C(=O)/C=C/Nc2cccc(O)c2)c1 | . | 2.9µM* | -3% | ? | . | 13µM*
COc1ccc(-c2nc3ccccc3n2Cc2ccccc2)cc1 | -2% | -14%[46.1 µM] | -8% | 3%[46.1 µM] | 12% | -25%
CCn1c(-c2nonc2N)nc2c(C#CC(C)(C)O)nc(OC(CN)c3ccccc3)cc21 (configuration not stated) | . | 8.9µM* | . | . | . | .
CC(C)OC(=O)c1cc2c(OCC(O)CNC(C)(C)C)cccc2[nH]1 (configuration not stated) | . | . | . | . | . | 1%
CCCCCCCCCC1NC(C(=O)O)Cc2c1[nH]c1ccccc21 (configuration not stated) | -15% | . | . | . | -16% | -19%
CN(C)c1nc(N/N=C\c2ccc(Cl)c([N+](=O)[O-])c2)nc(Nc2ccc(F)cc2)n1 | -14% | 1% | 22µM* | ? | -6% | ?
